# Results taken from PubChem BioAssay (EPA / NIEHS).
# Records with an inconclusive call do not appear. Active and inactive are the calls of the source. The calls were made as follows: active = hit-call score of the fitted dose curve at least 0.9, where 1 is the maximum; inconclusive = response in the unintended direction; inactive = score below 0.9.
# What was measured:
# [1] = target: human Adrenergic, Beta 3 Receptor (Adrb3), ADRB3 (gene 155) (UniProt P13945); test: NVS_GPCR_hAdrb3: NovaScreen (NVS) G Protein-Coupled Receptor Assay for human Adrenergic, Beta 3 Receptor (Adrb3) (AID 2283262)
# Chain of human Adrenergic, Beta 3 Receptor (Adrb3), ADRB3 (gene 155) (P13945 whole entry, looked up): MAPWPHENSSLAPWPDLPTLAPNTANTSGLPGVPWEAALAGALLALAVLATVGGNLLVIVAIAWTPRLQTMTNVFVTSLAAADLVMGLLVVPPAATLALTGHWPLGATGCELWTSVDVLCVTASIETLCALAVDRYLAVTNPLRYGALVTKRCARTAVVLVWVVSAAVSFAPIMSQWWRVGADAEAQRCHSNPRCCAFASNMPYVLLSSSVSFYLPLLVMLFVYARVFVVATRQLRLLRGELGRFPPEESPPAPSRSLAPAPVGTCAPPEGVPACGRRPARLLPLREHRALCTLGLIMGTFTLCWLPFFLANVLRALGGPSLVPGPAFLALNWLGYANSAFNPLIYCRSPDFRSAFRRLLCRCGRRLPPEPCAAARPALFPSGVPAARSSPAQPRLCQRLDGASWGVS
# Summary of the method: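 Membranes from SK-N-MC cells pretreated with isoproterenol and 8-bromo-cAMP were used in a radioligand competitive displacement binding assay. Binding was read by filter-based scintillation counting 1 hour after dosing. Primary screening was in duplicate at 25 uM, with concentration series in follow-up.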
# [2] = target: human Adrenergic, Beta 1 Receptor (Adrb1), ADRB1 (gene 153) (UniProt P08588); test: NVS_GPCR_hAdrb1: NovaScreen (NVS) G Protein-Coupled Receptor Assay for human Adrenergic, Beta 1 Receptor (Adrb1) (AID 2283258)
# Chain of human Adrenergic, Beta 1 Receptor (Adrb1), ADRB1 (gene 153) (P08588 whole entry, looked up): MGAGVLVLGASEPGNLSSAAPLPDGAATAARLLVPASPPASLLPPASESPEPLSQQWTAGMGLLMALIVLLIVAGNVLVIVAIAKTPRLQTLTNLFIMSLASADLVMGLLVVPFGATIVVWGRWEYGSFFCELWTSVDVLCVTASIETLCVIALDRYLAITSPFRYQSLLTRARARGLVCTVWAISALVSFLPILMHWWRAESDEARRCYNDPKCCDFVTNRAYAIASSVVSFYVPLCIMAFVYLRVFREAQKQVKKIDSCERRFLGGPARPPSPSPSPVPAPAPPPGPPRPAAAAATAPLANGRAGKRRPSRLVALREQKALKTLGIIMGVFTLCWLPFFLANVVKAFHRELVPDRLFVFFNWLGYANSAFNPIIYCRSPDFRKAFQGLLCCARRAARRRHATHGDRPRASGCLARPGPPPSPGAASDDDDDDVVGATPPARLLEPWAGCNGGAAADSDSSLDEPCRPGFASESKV
# Summary of the method: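 Cell-free radioligand displacement on receptor from human neuroepithelioma cells; 2 h after dosing, filter-based scintillation counting. Primary screen in duplicate at 25 uM, actives retested in concentration series; loss of signal vs DMSO baseline.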
# [3] = target: human Serotonin, 5-Hydroxytryptamine Receptor 7 (5HT7), HTR7 (gene 3363) (UniProt P34969); test: NVS_GPCR_h5HT7: NovaScreen (NVS) G Protein-Coupled Receptor Assay for human Serotonin, 5-Hydroxytryptamine Receptor 7 (5HT7) (AID 2283255);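 also: hits reduce specific radioligand binding relative to DMSO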
# Chain of human Serotonin, 5-Hydroxytryptamine Receptor 7 (5HT7), HTR7 (gene 3363) (P34969 whole entry, looked up): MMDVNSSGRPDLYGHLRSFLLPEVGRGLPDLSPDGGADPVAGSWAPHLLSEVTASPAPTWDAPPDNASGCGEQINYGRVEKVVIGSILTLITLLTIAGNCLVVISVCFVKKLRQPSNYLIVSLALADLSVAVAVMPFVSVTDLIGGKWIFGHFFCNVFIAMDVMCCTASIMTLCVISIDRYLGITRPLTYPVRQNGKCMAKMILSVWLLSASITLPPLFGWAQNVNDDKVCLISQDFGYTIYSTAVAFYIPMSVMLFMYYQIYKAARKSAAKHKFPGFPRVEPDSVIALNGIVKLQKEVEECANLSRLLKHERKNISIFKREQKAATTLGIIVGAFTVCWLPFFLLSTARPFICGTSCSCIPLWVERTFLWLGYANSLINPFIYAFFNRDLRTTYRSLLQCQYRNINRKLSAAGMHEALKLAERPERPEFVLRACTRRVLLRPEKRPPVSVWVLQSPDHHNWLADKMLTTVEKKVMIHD
# Summary of the method: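 Radioligand displacement on membranes from CHO cells expressing human 5HT7, 1 h incubation, filter-based scintillation counting. Primary screen used a single 25 uM concentration in duplicate; actives were followed up in concentration series.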
# [4] = target: Type-1 angiotensin II receptor (Homo sapiens) (UniProt P30556); test: NVS_GPCR_hAT1: NovaScreen (NVS) G Protein-Coupled Receptor Assay for human Angiotensin II receptor type 1 (AT1) (AID 2283263)
# Chain of Type-1 angiotensin II receptor (Homo sapiens) (P30556 whole entry, looked up): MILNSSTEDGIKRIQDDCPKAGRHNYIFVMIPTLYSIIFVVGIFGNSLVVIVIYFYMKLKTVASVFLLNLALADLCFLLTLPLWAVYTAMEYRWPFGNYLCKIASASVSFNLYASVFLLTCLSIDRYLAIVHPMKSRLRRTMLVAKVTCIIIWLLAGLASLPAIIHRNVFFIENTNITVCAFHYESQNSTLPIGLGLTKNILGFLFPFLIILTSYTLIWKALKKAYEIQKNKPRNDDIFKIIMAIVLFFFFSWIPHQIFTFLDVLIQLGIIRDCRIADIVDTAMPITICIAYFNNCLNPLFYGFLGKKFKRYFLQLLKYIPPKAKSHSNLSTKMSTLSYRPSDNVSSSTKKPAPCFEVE
# Summary of the method: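 Membranes from KAN-TS cells; radioligand competitive displacement, 3 h, filtration and scintillation counting. Single-point duplicate screen at 25 uM, then concentration-response up to 50 uM for hits; loss of signal fitted versus DMSO.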
# [5] = test system: guinea pig Muscarinic, Peripheral (Mperiperal) Receptor, Non-selective Binding, gene 100379235; test: NVS_GPCR_gMPeripheral_NonSelective: NovaScreen (NVS) G Protein-Coupled Receptor Assay for guinea pig Muscarinic, Peripheral (Mperiperal) Receptor, Non-selective Binding (AID 2283250)
# Summary of the method: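 Guinea pig bladder membranes, radioligand binding read 1 h after dosing by filter scintillation counting; loss of signal vs DMSO. Primary duplicate screen at 25 uM, then concentration-response up to 50 uM.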
# [6] = target: guinea pig Opioid, Kappa 1 Receptor (OpiateK), OPRK1 (gene 100135587) (UniProt P41144); test: NVS_GPCR_gOpiateK: NovaScreen (NVS) G Protein-Coupled Receptor Assay for guinea pig Opioid, Kappa 1 Receptor (OpiateK) (AID 2283252);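 also: radioligand displacement from kappa opioid receptor in guinea pig cerebellar membranes; active means reduced radioligand binding relative to DMSO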
# Chain of guinea pig Opioid, Kappa 1 Receptor (OpiateK), OPRK1 (gene 100135587) (P41144 whole entry, looked up): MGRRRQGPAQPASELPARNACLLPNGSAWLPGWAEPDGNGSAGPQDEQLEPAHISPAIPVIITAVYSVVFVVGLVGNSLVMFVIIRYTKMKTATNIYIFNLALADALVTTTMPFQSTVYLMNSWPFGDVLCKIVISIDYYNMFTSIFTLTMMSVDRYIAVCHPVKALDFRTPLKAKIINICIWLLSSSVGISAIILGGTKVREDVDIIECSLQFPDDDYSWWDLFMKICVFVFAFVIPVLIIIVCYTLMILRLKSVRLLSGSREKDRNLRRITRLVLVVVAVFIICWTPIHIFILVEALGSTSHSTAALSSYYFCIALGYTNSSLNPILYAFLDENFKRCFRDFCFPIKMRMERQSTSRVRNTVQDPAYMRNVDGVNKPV
# Summary of the method: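 Signal is scintillation counts of filter-trapped radioligand bound to guinea pig cerebellar membrane receptor, measured 2 hours post-dosing. Activity is loss of binding versus DMSO, first at 25 uM in duplicate, then as concentration series for actives.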
# [7] = target: human Histamine 1 Receptor (H1), HRH1 (gene 3269) (UniProt P35367); test: NVS_GPCR_hH1: NovaScreen (NVS) G Protein-Coupled Receptor Assay for human Histamine 1 Receptor (H1) (AID 2283268)
# Chain of human Histamine 1 Receptor (H1), HRH1 (gene 3269) (P35367 whole entry, looked up): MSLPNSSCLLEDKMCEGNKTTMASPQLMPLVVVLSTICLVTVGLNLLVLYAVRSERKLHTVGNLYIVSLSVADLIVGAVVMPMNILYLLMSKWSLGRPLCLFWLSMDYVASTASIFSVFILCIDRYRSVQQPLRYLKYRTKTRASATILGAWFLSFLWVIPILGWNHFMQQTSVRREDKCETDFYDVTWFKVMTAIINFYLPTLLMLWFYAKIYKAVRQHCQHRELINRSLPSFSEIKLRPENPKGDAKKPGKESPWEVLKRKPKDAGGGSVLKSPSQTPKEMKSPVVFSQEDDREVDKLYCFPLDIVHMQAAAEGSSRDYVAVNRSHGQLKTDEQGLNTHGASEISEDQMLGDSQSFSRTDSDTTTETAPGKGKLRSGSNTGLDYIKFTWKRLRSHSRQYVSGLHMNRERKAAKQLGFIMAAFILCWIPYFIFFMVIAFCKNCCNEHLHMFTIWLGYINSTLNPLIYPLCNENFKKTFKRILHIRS
# Summary of the method: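 Cell-free radioligand displacement at human H1 receptor, 1 h, filter scintillation counting; primary screen 25 uM in duplicate, hits in concentration series; loss of binding fitted vs DMSO.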
# [8] = target: human Serotonin, 5-Hydroxytryptamine Receptor 6 (5HT6), HTR6 (gene 3362) (UniProt P50406); test: NVS_GPCR_h5HT6: NovaScreen (NVS) G Protein-Coupled Receptor Assay for human Serotonin, 5-Hydroxytryptamine Receptor 6 (5HT6) (AID 2283253)
# Chain of human Serotonin, 5-Hydroxytryptamine Receptor 6 (5HT6), HTR6 (gene 3362) (P50406 whole entry, looked up): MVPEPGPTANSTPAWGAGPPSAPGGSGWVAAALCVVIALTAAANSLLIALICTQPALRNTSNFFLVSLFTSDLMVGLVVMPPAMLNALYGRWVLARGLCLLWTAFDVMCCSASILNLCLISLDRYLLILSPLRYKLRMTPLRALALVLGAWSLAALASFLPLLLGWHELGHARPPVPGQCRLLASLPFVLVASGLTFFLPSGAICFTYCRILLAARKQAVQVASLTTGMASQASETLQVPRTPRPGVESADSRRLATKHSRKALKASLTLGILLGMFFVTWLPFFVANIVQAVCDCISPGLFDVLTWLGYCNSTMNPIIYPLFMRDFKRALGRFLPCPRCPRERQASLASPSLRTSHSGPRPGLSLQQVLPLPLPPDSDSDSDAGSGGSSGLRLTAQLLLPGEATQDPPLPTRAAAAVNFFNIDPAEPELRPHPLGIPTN
# Summary of the method: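 Radioligand binding to 5HT6 in HEK293-derived membranes, cell-free, 1 h after dosing; bound ligand measured by filter-based scintillation counting. Primary screen in duplicate at 25 uM; actives retested in concentration series.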
# [9] = target: human Adenosine A2a Receptor (AdoRA2a), ADORA2A (gene 135) (UniProt P29274); test: NVS_GPCR_hAdoRA2a: NovaScreen (NVS) G Protein-Coupled Receptor Assay for human Adenosine A2a Receptor (AdoRA2a) (AID 2283256)
# Chain of human Adenosine A2a Receptor (AdoRA2a), ADORA2A (gene 135) (P29274 whole entry, looked up): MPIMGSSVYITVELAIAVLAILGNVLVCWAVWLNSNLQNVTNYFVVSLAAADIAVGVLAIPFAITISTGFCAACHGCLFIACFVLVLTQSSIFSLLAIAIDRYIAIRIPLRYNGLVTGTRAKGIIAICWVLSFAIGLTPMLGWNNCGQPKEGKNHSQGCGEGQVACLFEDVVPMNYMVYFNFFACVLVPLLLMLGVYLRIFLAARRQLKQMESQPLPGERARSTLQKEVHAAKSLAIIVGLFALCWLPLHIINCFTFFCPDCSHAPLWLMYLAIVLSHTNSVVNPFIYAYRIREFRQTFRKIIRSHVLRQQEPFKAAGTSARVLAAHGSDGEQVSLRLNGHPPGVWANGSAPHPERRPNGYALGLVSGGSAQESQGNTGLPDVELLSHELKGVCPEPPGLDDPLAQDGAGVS
# Summary of the method: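 Cell-free radioligand binding on membranes from HEK293 expressing the receptor; competitive displacement read 1.5 h after dosing by filter-based scintillation counting. Primary screen in duplicate at 25 uM; actives followed in concentration series, with DMSO as baseline.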
# [10] = target: human Serotonin, 5-Hydroxytryptamine Receptor 2A (5HT2A), HTR2A (gene 3356) (UniProt P28223); test: NVS_GPCR_h5HT2A: NovaScreen (NVS) G Protein-Coupled Receptor Assay for human Serotonin, 5-Hydroxytryptamine Receptor 2A (5HT2A) (AID 2283249)
# Chain of human Serotonin, 5-Hydroxytryptamine Receptor 2A (5HT2A), HTR2A (gene 3356) (P28223 whole entry, looked up): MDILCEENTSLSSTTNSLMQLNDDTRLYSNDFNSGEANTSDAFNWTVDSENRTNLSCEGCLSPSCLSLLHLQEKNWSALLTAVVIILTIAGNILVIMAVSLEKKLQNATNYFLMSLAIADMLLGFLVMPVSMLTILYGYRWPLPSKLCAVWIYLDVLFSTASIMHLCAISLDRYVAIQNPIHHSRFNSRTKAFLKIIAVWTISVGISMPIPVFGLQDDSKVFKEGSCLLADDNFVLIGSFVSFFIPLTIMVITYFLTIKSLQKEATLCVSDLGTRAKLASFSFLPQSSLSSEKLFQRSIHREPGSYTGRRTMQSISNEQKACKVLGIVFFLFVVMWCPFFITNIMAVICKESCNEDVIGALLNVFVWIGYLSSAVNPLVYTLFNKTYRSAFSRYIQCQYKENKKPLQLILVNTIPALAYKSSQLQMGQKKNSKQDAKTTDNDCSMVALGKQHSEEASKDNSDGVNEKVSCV
# Summary of the method: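 Human cortex membranes, cell-free radioligand binding; filter-based scintillation read 1.5 h after dosing. Duplicate screen at 25 uM first; displacement of specific binding (loss of signal) versus DMSO.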
# [11] = target: human Adrenergic, Alpha 2A Receptor (Adra2A), ADRA2A (gene 150) (UniProt P08913); test: NVS_GPCR_hAdra2A: NovaScreen (NVS) G Protein-Coupled Receptor Assay for human Adrenergic, Alpha 2A Receptor (Adra2A) (AID 2283257)
# Chain of human Adrenergic, Alpha 2A Receptor (Adra2A), ADRA2A (gene 150) (P08913 whole entry, looked up): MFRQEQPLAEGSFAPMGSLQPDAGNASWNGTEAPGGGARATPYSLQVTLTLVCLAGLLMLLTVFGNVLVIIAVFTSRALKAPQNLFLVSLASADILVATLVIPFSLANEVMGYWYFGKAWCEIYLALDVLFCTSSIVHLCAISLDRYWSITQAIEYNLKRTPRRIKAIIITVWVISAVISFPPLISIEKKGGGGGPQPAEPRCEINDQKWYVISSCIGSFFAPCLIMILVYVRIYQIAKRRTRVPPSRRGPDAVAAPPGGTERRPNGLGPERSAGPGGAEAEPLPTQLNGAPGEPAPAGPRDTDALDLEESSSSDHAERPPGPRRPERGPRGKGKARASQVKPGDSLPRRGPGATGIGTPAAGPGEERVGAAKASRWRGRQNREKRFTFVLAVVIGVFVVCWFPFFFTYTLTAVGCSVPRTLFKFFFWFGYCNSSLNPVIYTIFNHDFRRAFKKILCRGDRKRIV
# Summary of the method: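 Radioligand filter-binding was run on HT29-derived membranes, cell-free, read by scintillation counting 1 h after dosing. Primary screening was in duplicate at 25 uM, with concentration series in follow-up. Loss of signal versus DMSO indicates displacement.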
# [12] = target: human Adrenergic, Alpha 2c Receptor (Adra2C), ADRA2C (gene 152) (UniProt P18825); test: NVS_GPCR_hAdra2C: NovaScreen (NVS) G Protein-Coupled Receptor Assay for human Adrenergic, Alpha 2c Receptor (Adra2C) (AID 2283259)
# Chain of human Adrenergic, Alpha 2c Receptor (Adra2C), ADRA2C (gene 152) (P18825 whole entry, looked up): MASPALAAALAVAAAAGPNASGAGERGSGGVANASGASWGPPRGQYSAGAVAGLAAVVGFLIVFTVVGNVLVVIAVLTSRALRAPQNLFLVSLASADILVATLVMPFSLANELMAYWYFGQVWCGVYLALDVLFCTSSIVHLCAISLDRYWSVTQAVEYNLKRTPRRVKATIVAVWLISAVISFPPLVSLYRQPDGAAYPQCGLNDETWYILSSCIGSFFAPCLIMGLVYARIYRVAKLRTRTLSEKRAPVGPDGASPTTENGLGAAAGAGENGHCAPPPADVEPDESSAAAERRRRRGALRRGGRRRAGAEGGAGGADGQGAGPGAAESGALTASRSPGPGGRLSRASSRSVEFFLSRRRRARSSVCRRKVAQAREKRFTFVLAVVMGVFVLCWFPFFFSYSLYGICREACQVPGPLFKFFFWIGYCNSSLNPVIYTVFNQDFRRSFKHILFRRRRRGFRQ
# Summary of the method: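 Radioligand binding on Sf9-expressed receptor membranes, 1 h after chemical dosing, filter-based scintillation read-out. Loss of binding fitted positively versus DMSO; primary duplicate screen at 25 uM, actives retested in concentration series.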
# [13] = target: human Endothelin Receptor Type B (ETB), EDNRB (gene 1910) (UniProt P24530); test: NVS_GPCR_hETB: NovaScreen (NVS) G Protein-Coupled Receptor Assay for human Endothelin Receptor Type B (ETB) (AID 2283267)
# Summary of the method: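 Human astrocytoma cell membranes; radioligand competitive binding read by filter scintillation counting 4 hours after dosing. Single-concentration duplicate screen at 25 uM, then singleton concentration-response up to 50 uM; loss of signal versus DMSO.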
smiles,measurement,setting,value
CC(O)CC(C)(C)O (configuration not stated),AC50,[1],0.159 µM (active)
CCCCCCCCOc1ccc(C(=O)c2ccccc2)c(O)c1,outcome,[2],inactive
CN1C(=O)N(c2ccccc2Br)Cc2cnc(Nc3ccc4c(c3)OCC(CO)O4)nc21 (configuration not stated),outcome,[3],inactive
CO[C@H]1/C=C/O[C@@]2(C)Oc3c(C)c(O)c4c(O)c(c(/C=N/N5CCN(C)CC5)c(O)c4c3C2=O)NC(=O)/C(C)=C\C=C\[C@H](C)[C@H](O)[C@@H](C)[C@@H](O)[C@@H](C)[C@H](OC(C)=O)[C@@H]1C,outcome,[4],inactive
c1ccc(C[n+]2cccc3ccccc32)cc1,AC50,[5],8.25 µM (active)
same,AC50,[6],11.8 µM (active)
same,AC50,[7],13 µM (active)
CCCCOC(=O)c1ccc(O)cc1,outcome,[6],inactive
Cc1cc2c(cc1C(F)(F)F)N(C(=O)Nc1ccc(Oc3cccnc3C)nc1)CC2,outcome,[5],inactive
same,AC50,[8],2.91 µM (active)
same,outcome,[3],inactive
O=C1CCC(C2CCCCC2)CC1,outcome,[4],inactive
C[C@]12CC[C@@H]3c4ccc(O)cc4CC[C@H]3[C@@H]1CC[C@H]2O,AC50,[8],25 µM (active)
O=c1c(-c2ccc(O)cc2)coc2cc(O)cc(O)c12,AC50,[9],6.03 µM (active)
CCCCOC(=O)CC(CC(=O)OCCCC)(OC(C)=O)C(=O)OCCCC,outcome,[1],inactive
OC12N=C(c3ccccc3)SC1Cc1cc(Cl)ccc12 (configuration not stated),outcome,[10],inactive
Clc1cc(Cl)c2c(c1)N=C1CCCCCN1C2,AC50,[5],6.74 µM (active)
same,AC50,[6],10.5 µM (active)
same,AC50,[11],2.99 µM (active)
same,AC50,[12],5.73 µM (active)
same,outcome,[1],inactive
same,AC50,[7],4.5 µM (active)
CCCCCc1ccc(N)cc1,outcome,[13],inactive
Cc1occc1C(=O)Nc1ccc(C(=O)N2CCC(F)(F)/C(=C\C(=O)N3CCC(N4CCCCC4)CC3)c3ccccc32)cc1,AC50,[5],5.65 µM (active)
same,AC50,[6],2.49 µM (active)
same,AC50,[3],4.89 µM (active)
same,AC50,[9],2.33 µM (active)
same,AC50,[11],3.18 µM (active)
same,AC50,[12],1.03 µM (active)
same,outcome,[1],inactive
same,AC50,[7],0.148 µM (active)
CCCCCCCCOC(=O)c1cc(O)c(O)c(O)c1,AC50,[3],17 µM (active)
same,AC50,[9],8.09 µM (active)
same,AC50,[2],22.6 µM (active)
same,AC50,[12],11.8 µM (active)
same,AC50,[7],42.8 µM (active)
CCN(Cc1cccc(S(=O)(=O)O)c1)c1ccc(C(=C2C=CC(=[N+](CC)Cc3cccc(S(=O)(=O)O)c3)C=C2)c2ccccc2S(=O)(=O)[O-])cc1,AC50,[3],10.3 µM (active)
